Here are results for one compound from ChEMBL document CHEMBL2218924, “A broad activity screen in support of a chemogenomic map for kinase signalling research and drug discovery” (Biochem J, 2013).

The structures appear in SMILES notation.

In assay [1] the target is T1, Ephrin type-A receptor 3 (Homo sapiens) (UniProt P29320).
T1 sequence (whole entry): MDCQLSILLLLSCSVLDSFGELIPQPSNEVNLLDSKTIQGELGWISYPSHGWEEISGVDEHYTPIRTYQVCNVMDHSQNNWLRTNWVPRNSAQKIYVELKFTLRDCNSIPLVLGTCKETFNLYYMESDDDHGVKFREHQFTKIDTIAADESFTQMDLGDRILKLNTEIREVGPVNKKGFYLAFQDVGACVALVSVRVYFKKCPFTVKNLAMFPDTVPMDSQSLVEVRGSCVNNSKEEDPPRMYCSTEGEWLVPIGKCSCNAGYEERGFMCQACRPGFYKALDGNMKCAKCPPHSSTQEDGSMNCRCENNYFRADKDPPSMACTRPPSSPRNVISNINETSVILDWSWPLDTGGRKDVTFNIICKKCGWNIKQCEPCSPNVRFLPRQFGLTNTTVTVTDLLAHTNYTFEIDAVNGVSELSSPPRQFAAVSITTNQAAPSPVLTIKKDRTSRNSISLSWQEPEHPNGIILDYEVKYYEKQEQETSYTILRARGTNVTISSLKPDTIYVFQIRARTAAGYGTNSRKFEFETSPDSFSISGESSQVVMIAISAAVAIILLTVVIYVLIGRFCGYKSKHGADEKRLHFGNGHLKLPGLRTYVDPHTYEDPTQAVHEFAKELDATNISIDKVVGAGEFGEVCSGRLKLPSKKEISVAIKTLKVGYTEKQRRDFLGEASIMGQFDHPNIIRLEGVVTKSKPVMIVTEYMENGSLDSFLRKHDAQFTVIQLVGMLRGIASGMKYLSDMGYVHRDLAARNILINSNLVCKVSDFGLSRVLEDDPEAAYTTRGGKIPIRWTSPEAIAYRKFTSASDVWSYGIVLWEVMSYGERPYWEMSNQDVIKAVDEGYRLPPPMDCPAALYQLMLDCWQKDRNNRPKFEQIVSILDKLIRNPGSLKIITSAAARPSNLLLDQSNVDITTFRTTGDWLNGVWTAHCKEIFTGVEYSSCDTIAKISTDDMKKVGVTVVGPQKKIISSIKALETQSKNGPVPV
The following applies: at 10 µM.

In assay [2] the target is Ephrin type-A receptor 4 (Homo sapiens) (UniProt P54764). As to conditions: at 1 µM.
Ephrin type-A receptor 4 (Homo sapiens), sequence (P54764 whole entry): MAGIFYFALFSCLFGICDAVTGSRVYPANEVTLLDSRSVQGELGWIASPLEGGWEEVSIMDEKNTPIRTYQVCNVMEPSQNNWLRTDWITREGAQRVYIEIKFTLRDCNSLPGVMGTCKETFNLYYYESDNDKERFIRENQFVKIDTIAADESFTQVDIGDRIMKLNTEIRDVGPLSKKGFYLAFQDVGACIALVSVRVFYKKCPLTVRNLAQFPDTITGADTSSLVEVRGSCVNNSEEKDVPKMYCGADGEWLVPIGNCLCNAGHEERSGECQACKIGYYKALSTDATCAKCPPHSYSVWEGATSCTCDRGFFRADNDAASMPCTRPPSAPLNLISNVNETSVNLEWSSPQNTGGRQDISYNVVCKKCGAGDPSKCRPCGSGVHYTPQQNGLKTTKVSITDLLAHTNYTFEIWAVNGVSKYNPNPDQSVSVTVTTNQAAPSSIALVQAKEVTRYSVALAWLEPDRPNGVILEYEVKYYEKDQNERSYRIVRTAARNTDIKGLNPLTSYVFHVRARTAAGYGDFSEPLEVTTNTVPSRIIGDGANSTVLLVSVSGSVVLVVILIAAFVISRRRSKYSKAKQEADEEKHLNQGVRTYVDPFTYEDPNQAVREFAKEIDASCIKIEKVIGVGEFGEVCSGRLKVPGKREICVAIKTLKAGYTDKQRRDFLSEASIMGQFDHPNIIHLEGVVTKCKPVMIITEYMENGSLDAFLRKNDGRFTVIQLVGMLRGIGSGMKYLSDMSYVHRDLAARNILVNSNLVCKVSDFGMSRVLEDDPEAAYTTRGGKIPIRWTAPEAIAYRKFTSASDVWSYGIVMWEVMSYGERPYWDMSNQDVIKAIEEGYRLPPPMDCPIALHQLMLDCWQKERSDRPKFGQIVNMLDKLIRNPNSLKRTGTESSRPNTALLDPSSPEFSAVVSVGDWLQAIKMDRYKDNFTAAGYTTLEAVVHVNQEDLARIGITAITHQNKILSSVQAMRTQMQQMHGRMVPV
Assay [3] shares this target. The following applies: at 10 µM.
In assay [4] the target is Ephrin type-A receptor 5 (Homo sapiens) (UniProt P54756). The following applies: at 1 µM.
Ephrin type-A receptor 5 (Homo sapiens), sequence (P54756 whole entry): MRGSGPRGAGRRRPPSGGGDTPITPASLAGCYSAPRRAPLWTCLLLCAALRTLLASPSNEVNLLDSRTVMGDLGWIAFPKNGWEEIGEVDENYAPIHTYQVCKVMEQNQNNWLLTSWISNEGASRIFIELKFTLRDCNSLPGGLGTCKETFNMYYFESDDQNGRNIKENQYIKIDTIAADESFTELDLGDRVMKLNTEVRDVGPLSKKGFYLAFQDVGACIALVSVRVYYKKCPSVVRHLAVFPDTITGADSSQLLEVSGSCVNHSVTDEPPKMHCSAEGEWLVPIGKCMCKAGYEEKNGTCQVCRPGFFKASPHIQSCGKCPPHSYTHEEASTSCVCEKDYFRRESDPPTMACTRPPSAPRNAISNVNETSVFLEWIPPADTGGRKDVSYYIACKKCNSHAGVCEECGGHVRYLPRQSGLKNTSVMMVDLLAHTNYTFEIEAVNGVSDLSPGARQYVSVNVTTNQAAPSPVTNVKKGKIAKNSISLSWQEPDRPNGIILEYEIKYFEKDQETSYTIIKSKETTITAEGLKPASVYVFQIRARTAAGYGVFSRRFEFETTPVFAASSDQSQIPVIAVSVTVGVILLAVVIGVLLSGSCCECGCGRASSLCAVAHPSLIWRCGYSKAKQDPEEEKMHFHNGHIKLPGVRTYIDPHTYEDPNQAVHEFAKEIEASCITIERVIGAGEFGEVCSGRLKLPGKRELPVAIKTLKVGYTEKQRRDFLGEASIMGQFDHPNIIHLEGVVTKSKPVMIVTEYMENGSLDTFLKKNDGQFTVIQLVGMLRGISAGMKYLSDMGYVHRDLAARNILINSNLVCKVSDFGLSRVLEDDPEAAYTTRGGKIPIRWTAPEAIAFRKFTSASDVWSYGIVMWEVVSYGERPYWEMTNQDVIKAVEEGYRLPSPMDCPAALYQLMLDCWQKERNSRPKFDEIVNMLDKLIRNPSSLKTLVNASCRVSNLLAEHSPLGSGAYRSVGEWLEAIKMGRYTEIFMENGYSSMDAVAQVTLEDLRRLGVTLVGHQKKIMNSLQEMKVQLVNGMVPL
The target is the same in assay [5]. As to conditions: at 10 µM.
The target in assay [6] is Ephrin type-A receptor 7 (Homo sapiens) (UniProt Q15375). The following applies: at 1 µM.
Ephrin type-A receptor 7 (Homo sapiens), sequence (Q15375 28-998 limits assumed): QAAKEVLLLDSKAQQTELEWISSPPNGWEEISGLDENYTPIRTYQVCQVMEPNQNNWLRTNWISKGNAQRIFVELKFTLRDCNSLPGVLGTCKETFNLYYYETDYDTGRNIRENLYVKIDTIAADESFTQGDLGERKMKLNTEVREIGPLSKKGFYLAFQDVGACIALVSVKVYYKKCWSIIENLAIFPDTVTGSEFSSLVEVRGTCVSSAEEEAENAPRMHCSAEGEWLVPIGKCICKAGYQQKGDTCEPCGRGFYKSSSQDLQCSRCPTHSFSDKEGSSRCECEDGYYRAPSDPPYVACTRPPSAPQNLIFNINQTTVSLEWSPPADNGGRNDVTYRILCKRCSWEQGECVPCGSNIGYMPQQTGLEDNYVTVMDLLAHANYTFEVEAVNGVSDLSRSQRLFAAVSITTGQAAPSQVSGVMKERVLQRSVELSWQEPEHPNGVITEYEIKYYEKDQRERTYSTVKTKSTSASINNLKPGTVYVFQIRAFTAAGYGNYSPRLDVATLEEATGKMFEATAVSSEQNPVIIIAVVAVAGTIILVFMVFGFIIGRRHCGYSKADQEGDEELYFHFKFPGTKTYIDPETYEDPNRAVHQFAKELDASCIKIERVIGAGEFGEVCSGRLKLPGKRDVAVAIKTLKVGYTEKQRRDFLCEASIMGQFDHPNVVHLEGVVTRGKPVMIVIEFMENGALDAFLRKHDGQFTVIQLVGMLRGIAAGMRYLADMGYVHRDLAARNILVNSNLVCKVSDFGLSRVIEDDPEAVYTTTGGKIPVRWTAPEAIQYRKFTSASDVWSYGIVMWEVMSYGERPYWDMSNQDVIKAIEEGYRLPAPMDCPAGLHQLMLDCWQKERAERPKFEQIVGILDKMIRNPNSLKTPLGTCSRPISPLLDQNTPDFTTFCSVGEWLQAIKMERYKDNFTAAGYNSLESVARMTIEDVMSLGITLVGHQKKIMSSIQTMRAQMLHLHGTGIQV
Assay [7] has the same target. As to conditions: at 10 µM.
Assay [8] concerns the target T2, Ephrin type-A receptor 8 (Homo sapiens) (UniProt P29322).
T2 sequence (whole entry): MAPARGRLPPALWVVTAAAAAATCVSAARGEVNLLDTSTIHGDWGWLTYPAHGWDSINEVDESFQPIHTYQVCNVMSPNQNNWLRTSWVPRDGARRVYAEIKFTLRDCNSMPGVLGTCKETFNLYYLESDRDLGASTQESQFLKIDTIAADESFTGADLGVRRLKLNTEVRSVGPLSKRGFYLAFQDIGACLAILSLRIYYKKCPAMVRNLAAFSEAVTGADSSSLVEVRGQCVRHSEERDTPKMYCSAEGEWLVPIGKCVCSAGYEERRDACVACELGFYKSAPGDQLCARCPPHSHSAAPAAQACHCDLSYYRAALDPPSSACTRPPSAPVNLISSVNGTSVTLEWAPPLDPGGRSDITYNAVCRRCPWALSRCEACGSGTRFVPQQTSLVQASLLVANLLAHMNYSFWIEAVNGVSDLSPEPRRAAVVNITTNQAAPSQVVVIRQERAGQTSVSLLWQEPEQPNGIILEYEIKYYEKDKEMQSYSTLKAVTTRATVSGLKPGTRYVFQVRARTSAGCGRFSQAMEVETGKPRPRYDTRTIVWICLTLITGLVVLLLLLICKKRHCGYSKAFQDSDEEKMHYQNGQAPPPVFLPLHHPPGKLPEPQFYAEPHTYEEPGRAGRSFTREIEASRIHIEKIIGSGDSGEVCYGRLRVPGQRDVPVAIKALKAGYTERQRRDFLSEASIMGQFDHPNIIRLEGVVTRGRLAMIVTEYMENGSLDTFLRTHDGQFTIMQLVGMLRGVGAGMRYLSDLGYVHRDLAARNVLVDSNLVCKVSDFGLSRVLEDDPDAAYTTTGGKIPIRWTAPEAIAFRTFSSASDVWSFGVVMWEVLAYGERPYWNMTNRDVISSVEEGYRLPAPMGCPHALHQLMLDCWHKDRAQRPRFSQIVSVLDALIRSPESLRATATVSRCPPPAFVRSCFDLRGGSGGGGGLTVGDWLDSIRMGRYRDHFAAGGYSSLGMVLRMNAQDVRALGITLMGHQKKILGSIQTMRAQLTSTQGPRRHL
As to conditions: at 1 µM.

For assay [9], the target named is T2, Ephrin type-A receptor 8 (Homo sapiens). As to conditions: at 10 µM.
For assay [10], the target named is T3, Ephrin type-B receptor 1 (Homo sapiens) (UniProt P54762).
T3 sequence (whole entry): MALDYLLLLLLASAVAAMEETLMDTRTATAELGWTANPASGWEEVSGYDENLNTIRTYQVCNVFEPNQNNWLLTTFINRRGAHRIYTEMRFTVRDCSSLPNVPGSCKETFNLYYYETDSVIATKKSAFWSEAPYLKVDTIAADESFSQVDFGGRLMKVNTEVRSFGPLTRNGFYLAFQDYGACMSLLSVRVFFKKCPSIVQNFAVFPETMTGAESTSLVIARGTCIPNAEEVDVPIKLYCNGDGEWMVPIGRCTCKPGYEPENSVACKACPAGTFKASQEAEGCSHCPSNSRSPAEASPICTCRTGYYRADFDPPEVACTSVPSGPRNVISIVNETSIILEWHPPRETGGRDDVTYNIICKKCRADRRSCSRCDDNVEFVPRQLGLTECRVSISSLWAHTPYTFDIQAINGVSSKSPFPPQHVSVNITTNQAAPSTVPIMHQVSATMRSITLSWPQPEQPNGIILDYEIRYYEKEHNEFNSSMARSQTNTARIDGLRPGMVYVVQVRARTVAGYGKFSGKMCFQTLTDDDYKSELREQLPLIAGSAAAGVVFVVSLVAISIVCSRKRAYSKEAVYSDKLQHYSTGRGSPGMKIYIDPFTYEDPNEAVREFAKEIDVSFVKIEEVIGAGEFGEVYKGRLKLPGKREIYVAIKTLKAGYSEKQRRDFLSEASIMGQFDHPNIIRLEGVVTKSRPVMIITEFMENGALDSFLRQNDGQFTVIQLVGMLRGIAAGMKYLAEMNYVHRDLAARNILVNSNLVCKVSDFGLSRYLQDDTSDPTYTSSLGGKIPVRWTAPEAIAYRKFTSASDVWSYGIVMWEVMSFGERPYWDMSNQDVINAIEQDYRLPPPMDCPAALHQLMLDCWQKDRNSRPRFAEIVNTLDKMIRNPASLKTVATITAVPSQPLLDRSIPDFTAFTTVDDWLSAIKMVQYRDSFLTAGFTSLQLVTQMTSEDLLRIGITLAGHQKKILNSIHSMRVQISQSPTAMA
The following applies: at 1 µM.

The residual activity is the signal under treatment as a percentage of the control signal. Read a low residual activity as a large loss of activity. `CCOc1cc2ncnc(Nc3cccc(Br)c3)c2cc1OCC`: the residual activity in assay [1] came to 22%; in assay [2], 86%; in assay [3] it was 31%; in assay [4] it was 50%; in [5], 9%; in assay [6], 48%. In addition, the residual activity worked out at 7% in [7], 54% in assay [8], 20% in [9] and 48% in assay [10].
